Results filed as inconclusive are left out. Entries that show only a call come without a potency. Activity calls are given as the source filed them. The call rests on the fitted dose curve; in most records, active means well fitted inhibition curve with a large enough effect; inconclusive means small, poorly fitted or top-dose-only effect; inactive means flat fitted curve, though single readings scatter.
These compounds were tested against Voltage-gated inwardly rectifying potassium channel KCNH2 (Homo sapiens) (UniProt Q12809) (assay: qHTS Assay for Small Molecule Inhibitors of the Human hERG Channel Activity (AID 588834;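 further: lower thallium flux fluorescence means stronger hERG block; nearly all actives have a fitted effect of over 50% in size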; further: potency means the concentration at half of the fitted maximal effect)). Settings: U2OS BacMam hERG, FluxOR thallium flux fluorescence; series mostly up to 46.1 µM.
Voltage-gated inwardly rectifying potassium channel KCNH2 (Homo sapiens), sequence (Q12809 whole entry, looked up): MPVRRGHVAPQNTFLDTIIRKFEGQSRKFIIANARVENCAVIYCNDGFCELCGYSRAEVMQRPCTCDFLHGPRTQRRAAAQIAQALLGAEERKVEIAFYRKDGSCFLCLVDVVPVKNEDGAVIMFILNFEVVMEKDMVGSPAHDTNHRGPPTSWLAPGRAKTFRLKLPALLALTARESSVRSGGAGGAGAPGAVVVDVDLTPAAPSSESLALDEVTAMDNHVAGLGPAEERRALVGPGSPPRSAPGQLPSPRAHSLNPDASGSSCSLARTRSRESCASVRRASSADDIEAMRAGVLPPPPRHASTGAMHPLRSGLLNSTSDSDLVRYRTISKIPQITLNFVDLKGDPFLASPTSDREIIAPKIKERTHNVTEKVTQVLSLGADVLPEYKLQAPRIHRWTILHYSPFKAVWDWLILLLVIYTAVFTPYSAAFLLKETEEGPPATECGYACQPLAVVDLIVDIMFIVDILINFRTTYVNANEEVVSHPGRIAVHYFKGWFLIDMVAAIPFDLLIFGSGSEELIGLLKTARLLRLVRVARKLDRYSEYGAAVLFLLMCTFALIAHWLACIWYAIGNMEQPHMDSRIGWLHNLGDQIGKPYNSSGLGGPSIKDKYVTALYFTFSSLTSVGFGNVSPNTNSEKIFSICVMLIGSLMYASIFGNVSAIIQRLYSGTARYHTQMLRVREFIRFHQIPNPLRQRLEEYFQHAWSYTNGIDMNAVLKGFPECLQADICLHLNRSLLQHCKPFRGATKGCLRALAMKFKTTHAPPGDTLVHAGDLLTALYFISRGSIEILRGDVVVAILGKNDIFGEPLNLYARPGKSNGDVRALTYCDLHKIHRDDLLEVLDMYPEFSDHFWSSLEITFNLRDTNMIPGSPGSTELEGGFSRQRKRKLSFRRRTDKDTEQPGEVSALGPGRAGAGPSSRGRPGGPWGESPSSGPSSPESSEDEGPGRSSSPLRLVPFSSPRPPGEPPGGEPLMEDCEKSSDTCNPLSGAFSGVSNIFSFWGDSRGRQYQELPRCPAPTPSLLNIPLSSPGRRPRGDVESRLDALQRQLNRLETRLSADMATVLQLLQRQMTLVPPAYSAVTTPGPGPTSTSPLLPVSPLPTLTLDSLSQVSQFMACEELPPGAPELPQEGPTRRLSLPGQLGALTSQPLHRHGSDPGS
Method in brief: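 Homogeneous FluxOR thallium flux assay using hERG-expressing U2OS cells (BacMam). Compound treatment about 10 minutes preceded stimulation; reduced fluorescence taken as channel block.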
`CCNC(=O)[C@H]1O[C@@H](n2cnc3c(N)nc(NCCc4ccc(CCC(=O)O)cc4)nc32)[C@H](O)[C@H]1O` was tested, and the Potency was “inactive”. For `N#CC(c1ccc(Cl)cc1)c1c(Cl)cc(-n2ncc(=O)[nH]c2=O)cc1Cl` (configuration not stated), the Potency was “inactive”. In the case of `COc1ccc(-c2nc3ccc(C4=NNC(=O)CC4C)cc3[nH]2)cc1` (configuration not stated), the Potency is reported as “inactive”. In the case of `NS(=O)(=O)c1cc(Cl)c(Cl)c(S(N)(=O)=O)c1`, the Potency is reported as “inactive”. For `CN1CC(=O)N2C(Cc3c([nH]c4ccccc34)[C@H]2c2ccc3c(c2)OCO3)C1=O` (some centres not stated), the Potency was “inactive”. `CC[C@H](C)C(=O)O[C@H]1C[C@H](O)C=C2C=C[C@H](C)[C@H](CC[C@@H](O)C[C@@H](O)CC(=O)O)[C@H]21` was tested, and the Potency was “inactive”. `NCC1CCC(C(=O)O)CC1` (configuration not stated) was tested, and the Potency was “inactive”. `CN1CCN2c3ncccc3Cc3ccccc3C2C1` (configuration not stated) was tested, and the Potency was “inactive”. For `N#Cc1c(N(CC(=O)O)CC(=O)O)sc(C(=O)O)c1CC(=O)O`, the Potency was “inactive”. For `Clc1ccc(COC(Cn2ccnc2)c2ccc(Cl)cc2Cl)c(Cl)c1` (configuration not stated), the Potency was 4.47 µM (active). `CS(=O)(=O)c1ccc(C2=C(c3ccccc3)C(=O)OC2)cc1` was tested, and the Potency was “inactive”. `COc1c(C)c2c(c(O)c1CC=C(C)CCC(=O)OCCN1CCOCC1)C(=O)OC2` was tested, and the Potency was “inactive”. With `O=C(O)c1nc(=O)[nH]c(=O)[nH]1` the Potency was “inactive”. For `C[C@@H]1C[C@H]2[C@@H]3CCC4=CC(=O)C=C[C@]4(C)[C@@]3(F)[C@@H](O)C[C@]2(C)[C@@]1(O)C(=O)CO`, the Potency was “inactive”.

Each compound was assayed against Luciferin 4-monooxygenase (Photinus pyralis) (UniProt P08659) (assay: Biochemical firefly luciferase enzyme assay for NPC (AID 624030;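 further: purified P. pyralis luciferase at 10 nM with luciferin and ATP substrate; nearly all actives have a fitted effect of over 70% in size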)). Settings: purified P. pyralis luciferase, luminescence, 5 min; series mostly up to 58.6 µM.
Luciferin 4-monooxygenase (Photinus pyralis), sequence (P08659 whole entry, looked up): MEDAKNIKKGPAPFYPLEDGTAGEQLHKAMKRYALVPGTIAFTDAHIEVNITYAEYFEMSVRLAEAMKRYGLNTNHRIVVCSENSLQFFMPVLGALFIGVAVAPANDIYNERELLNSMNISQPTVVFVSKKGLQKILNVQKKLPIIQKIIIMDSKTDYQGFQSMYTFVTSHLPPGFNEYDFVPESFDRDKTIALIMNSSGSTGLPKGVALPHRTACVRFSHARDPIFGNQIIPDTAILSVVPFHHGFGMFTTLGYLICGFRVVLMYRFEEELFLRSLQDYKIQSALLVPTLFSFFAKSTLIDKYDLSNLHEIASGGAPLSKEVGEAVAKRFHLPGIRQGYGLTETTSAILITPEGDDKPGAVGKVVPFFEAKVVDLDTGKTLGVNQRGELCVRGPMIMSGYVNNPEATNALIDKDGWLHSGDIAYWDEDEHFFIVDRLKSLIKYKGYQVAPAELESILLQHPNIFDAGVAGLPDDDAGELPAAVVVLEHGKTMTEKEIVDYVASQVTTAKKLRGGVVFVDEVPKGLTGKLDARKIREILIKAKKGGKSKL
Method in brief: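 Purified P. pyralis luciferase at 10 nM in 50 mM Tris Acetate (final), luminescence read within 5 minutes of enzyme addition to compounds. Activity normalised to PTC124 versus DMSO; concentration-response curves classed by r2, magnitude and activity.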
For `O=C1C(CCC(O)c2ccc(F)cc2)C(c2ccc(O)cc2)N1c1ccc(F)cc1` (configuration not stated), the outcome was “inactive”. `C=C1c2cccc(O)c2C(O)=C2C(=O)[C@@]3(O)C(O)=C(C(N)=O)C(=O)[C@@H](N(C)C)[C@@H]3[C@@H](O)[C@H]12` was tested, and the outcome was “inactive”. With `CCCCC(F)(F)[C@@]1(O)CC[C@H]2[C@H](CC(=O)[C@@H]2CCCCCCC(=O)O)O1` the outcome was “inactive”. With `NS(=O)(=O)c1cc(Cl)c(Cl)c(S(N)(=O)=O)c1` the outcome was “inactive”. With `CC(C)CN(C[C@@H](O)[C@H](Cc1ccccc1)NC(=O)O[C@H]1CO[C@H]2OCC[C@H]21)S(=O)(=O)c1ccc(N)cc1` the outcome was “inactive”. In the case of `CN1CC(=O)N2C(Cc3c([nH]c4ccccc34)[C@H]2c2ccc3c(c2)OCO3)C1=O` (some centres not stated), the outcome is reported as “inactive”. With `C[C@@H](O[C@H]1OCCN(Cc2n[nH]c(=O)[nH]2)[C@@H]1c1ccc(F)cc1)c1cc(C(F)(F)F)cc(C(F)(F)F)c1` the outcome was “inactive”. `CCCCCCCCCCCCCCCC(=O)O[C@H]1[C@@H](O)[C@@H](O)[C@@H]([C@H](NC(=O)[C@@H]2C[C@@H](CCC)CN2C)[C@H](C)Cl)O[C@@H]1SC` was tested, and the outcome was “inactive”. With `CC[C@@H]([C@H](C)O)n1ncn(-c2ccc(N3CCN(c4ccc(OCC5CO[C@@](Cn6cncn6)(c6ccc(F)cc6F)C5)cc4)CC3)cc2)c1=O` (some centres not stated) the outcome was “inactive”. In the case of `CC[C@]1(O)C[C@H]2CN(CCC3=c4ccccc4=N[C]3[C@@](C(=O)OC)(c3cc4c(cc3OC)N(C)[C@H]3[C@@](O)(C(N)=O)[C@H](O)[C@]5(CC)C=CCN6CC[C@]43[C@@H]65)C2)C1`, the outcome is reported as “inactive”. For `CCC[C@H](N[C@@H](C)C(=O)N1[C@@H]2CCCC[C@H]2C[C@H]1C(=O)O)C(=O)OCC`, the outcome was “inactive”. `NCC1CCC(C(=O)O)CC1` (configuration not stated) was tested, and the outcome was “inactive”. With `COc1ccnc(CS(=O)c2nc3ccc(OC(F)F)cc3[nH]2)c1OC` (configuration not stated) the outcome was “inactive”. For `Fc1ccc(C(c2ccc(F)cc2)N2CCN(CC=Cc3ccccc3)CC2)cc1`, the outcome was “inactive”. For `CC(C)(CO)[C@@H](O)C(=O)NCCC(=O)O`, the outcome was “inactive”. In the case of `CN1CCN2c3ncccc3Cc3ccccc3C2C1` (configuration not stated), the outcome is reported as “inactive”. In the case of `N#Cc1c(N(CC(=O)O)CC(=O)O)sc(C(=O)O)c1CC(=O)O`, the outcome is reported as “inactive”. `CCC(=O)OCC(=O)[C@@]1(OC(=O)CC)[C@@H](C)C[C@@H]2[C@H]3CCC4=CC(=O)C=C[C@]4(C)[C@@]3(F)[C@@H](O)C[C@@]21C` was tested, and the outcome was “inactive”. In the case of `COc1cc2c(cc1OC)CC(=O)N(CCCN(C)C[C@H]1Cc3cc(OC)c(OC)cc31)CC2`, the outcome is reported as “inactive”. With `Clc1ccc(COC(Cn2ccnc2)c2ccc(Cl)cc2Cl)c(Cl)c1` (configuration not stated) the outcome was “inactive”. With `CS(=O)(=O)c1ccc(C2=C(c3ccccc3)C(=O)OC2)cc1` the outcome was “inactive”. For `CN(C)CCN(Cc1ccc(Cl)cc1)c1ccccn1`, the outcome was “inactive”. With `COc1c(C)c2c(c(O)c1CC=C(C)CCC(=O)OCCN1CCOCC1)C(=O)OC2` the outcome was “inactive”. For `Cc1cc2nc3c(=O)[nH]c(=O)nc-3n(CC(O)C(O)C(O)CO)c2cc1C` (configuration not stated), the outcome was “inactive”. For `CC[C@H]1OC(=O)[C@H](C)[C@@H](O[C@H]2C[C@@](C)(OC)[C@@H](O)[C@H](C)O2)[C@H](C)[C@@H](O[C@@H]2O[C@H](C)C[C@H](N(C)C)[C@H]2O)[C@](C)(O)C[C@H](C)C(=NOCOCCOC)[C@H](C)[C@@H](O)[C@]1(C)O`, the outcome was “inactive”. For `O=C(O)c1nc(=O)[nH]c(=O)[nH]1`, the outcome was “inactive”. With `O=C1CN2Cc3c(ccc(Cl)c3Cl)N=C2N1` the outcome was “inactive”. In the case of `O=C(CCCN1CCN(c2ccc(F)cc2)CC1)NC1c2ccccc2CSc2ccccc21` (configuration not stated), the outcome is reported as “inactive”.
